This passage reports Potency results from PubChem BioAssay AID624335 (National Center for Advancing Translational Sciences (NCATS), 2012).

The source made the active and inactive calls. Calls follow the shape of the dose curve; as a rule, active = well fitted curve in the direction sought with a large enough effect; inactive = flat fitted curve, though single readings scatter.

The assay in a line: Quantitative high throughput screen for delayed death inhibitors of the malarial parasite plastid: Hit Validation with 3D7 at 96 hr using Flow Cytometry. The following applies: P. falciparum 3D7 in erythrocytes, SYBR/MitoTracker flow cytometry. The source says: The goal of this screen is to discover new antimalarial compounds that act by inhibiting the development of the apicoplast organelle in the malarial parasite Plasmodium falciparum. Some antibiotics, such as azithromycin and tetracycline, are known to interfere with the apicoplast translational machinery, and have a potent antimalarial effect. […] We developed a cell-based quantitative high throughput screen that leverages this "delayed death" phenotype to enrich for compounds that target the apicoplast. To detect small molecules that cause the delayed death phenotype, erythrocytes infected with firefly luciferase-expressing parasites were incubated with compounds for either one or two generations, corresponding to 48 and 96 hours, respectively. Growth inhibition was detected by a decrease in luciferase activity. Compounds that inhibited parasite growth in the second generation at least five-fold more potently than in the first generation were defined as delayed death inducing. These compounds were selected for confirmatory screening using a flow cytometry based assay. This hit validation assay used the 3D7 cell line and measured at 96 hours. NIH Molecular Libraries Probe Production Network [MLPCN] NIH Chemical Genomics Center [NCGC] MLPCN Grant: R21 NS059500 Assay Provider: David Fidock and Eric Ekland, Columbia University
Test compounds were diluted in 20 microliters of complete media (RPMI 1640 with 0.5% w/v Albumax (GIBCO), 24 mM sodium bicarbonate (Sigma) and 10 ug/mL gentamycin (Gibco)) in clear 384-well plates (Greiner). All liquid handling was conducted using a Bio Tek Precision 2000 pipetting system. Twenty microliters of infected erythrocytes, 0.2% parasitemia (for 48 hour time points) or 0.1% parasitemia (for 96 hour time points) were added to the compound dilutions (1% hematocrit, final concentration; 40 microliters, total culture volume). The assay plates were incubated for 48 hours, or 96 hours, at 37 masculine C in a humidified chamber (Billups- Rothenberg, Del Mar, CA, USA), gassed with 5%CO2/5%O2/ 90%N2. After two generations (96hours), 5 microliters of culture were harvested and transferred to a second 384 well plate for fluorescent staining. Samples were stained with 30 microliters of 2 x SYBR Green I (Invitrogen) and 150nM MitoTracker Deep Red (Invitrogen) diluted in 0.9% NaCl, 0.2% dextrose (Baxter) supplemented with 2.5% Fetal Calf Serum (Gibco) (saline/FCS). Mature erythrocytes lack nuclei and mitochondria, therefore only parasitized erythrocytes retain the SYBR Green I and MitoTracker Deep Red. After 30 minutes at 37 masculine C, the stained cells were diluted in an additional 60 microliters of saline/FCS. The samples were harvested directly from the 384 well plate using a Hypercyt High Capacity Flow Platform (Intellicyt) paired with a C6 Flow Cytometer (Accuri). The flow cytometry files were analyzed using FlowJo software (FlowJo).
For orientation: Flow cytometry measures light scatter and fluorescence of single cells or particles in a stream.
In the case of `COc1ccc2c(ccc[n+]2CC(=O)c2ccccc2)c1`, the Potency is 2.22 µM (active).

Take `Brc1cccc(OCCCCN2CCCCC2)c1`: the Potency was 22.7 µM (active).

`O=C(Nc1ccccc1N1CCOCC1)c1cccc(S(=O)(=O)N2CCOCC2)c1`: the Potency is 11 µM (active).

As for `COc1ccc(NC(=S)N2CCC(Cc3ccccc3)CC2)cc1OC`, the Potency is 26.6 µM (active).

Take `O=C(CNC(=O)C1CCCCC1)OC(C(=O)c1ccccc1)c1ccccc1` (stereo not given): the Potency was 31.7 µM (active).

Take `Cc1c(F)c(N2CCNC(C)C2)cc2c1c(=O)c(C(=O)O)cn2C1CC1` (stereo not given): the Potency is 0.651 µM (active).

Consider `c1csc(CNc2ncnc3nc[nH]c23)c1`, for which the Potency is 23.4 µM (active).

As for `COc1cc(C(C)=O)ccc1OCC(O)CN1CCN(c2cc(C)cc(C)c2)CC1` (stereo not given), the Potency is 13.9 µM (active).

`Cc1ccc(S(=O)(=O)Nc2ccc(C(=O)Nc3ccncc3)cc2)cc1`: the Potency was 13.9 µM (active).

Consider `CN(C)c1ccc(CN(C(=O)c2ccccc2Br)C2CCS(=O)(=O)C2)cc1` (stereo not given), for which the Potency is 18.2 µM (active).

Take `Clc1ccc(-c2c[n+](Cc3ccc(Cl)cc3Cl)c3n2CCCCC3)cc1`: the Potency was 0.366 µM (active).

Turning to `N#Cc1cccc(NC(=O)Cn2c3[n+](c4ccc(C(F)(F)F)cc42)CCCCC3)c1`, the Potency is 0.96 µM (active).

In the case of `COc1ccccc1N1CCN(CCC(=O)Nc2ccc(F)cc2)CC1`, the Potency is 15.7 µM (active).

For `COCCNC(=O)c1cccc(OC2CCN(Cc3cccc(SC)c3)CC2)c1`, the Potency is 5.37 µM (active).

Take `CC1=Nc2cc(C(=O)N3CCCC3)ccc2Sc2ccc(C)cc21`: the Potency is 18 µM (active).

Regarding `CCCCN(CCCNC(=O)C1CCN(C(=O)c2cc3sccc3n2C)CC1)Cc1ccccc1`, the Potency is 0.617 µM (active).

In the case of `COc1ccc(Nc2nnc(-c3ccc(C)cc3)c3ccccc23)cc1C(=O)N1CCCCC1`, the Potency is 20 µM (active).

In the case of `CC(=O)NC[C@@H]1CN(c2ccc(N3CCOCC3)c(F)c2)C(=O)O1`, the Potency is 22.2 µM (active).

`O=C(c1ccc([N+](=O)[O-])cc1)n1nc(-c2ccccc2)nc1NCc1ccc(F)cc1`: the Potency was 19.3 µM (active).

As to `CCOC(=O)c1ccc2c(c1)n(CC)c(/C=C/N(C)c1ccccc1)[n+]2CC`, the Potency was 0.209 µM (active).

For `CC(C)C(=O)NCCSc1c[nH]c2ccccc12`, the Potency is 16.6 µM (active).

`CN(C)S(=O)(=O)c1cc(NC(=O)C2=COCCO2)ccc1Cl`: the Potency was 15.9 µM (active).

As for `CO[C@@H]1[C@@H](OC2OC(C)C(OC3CC(C)(O)C(OC(=O)CC(C)C)C(C)O3)C(N(C)C)C2O)[C@@H](CC=O)C[C@@H](C)C(=O)/C=C\C2O[C@H]2C[C@@H](C)OC(=O)C[C@H]1OC(C)=O` (stereo not given in full), the Potency is 0.178 µM (active).

Consider `COc1ccc(CNC(=O)C2CCC(CNS(=O)(=O)c3cccc4cccnc34)CC2)cc1` (stereo not given), for which the Potency is 16.5 µM (active).

Take `CCCc1cc(=O)oc2cc(OC(C)C(=O)NCc3ccccn3)c(Cl)cc12` (stereo not given): the Potency is 3.22 µM (active).

For `CCCc1c(CC)c(=N)c2ccccc2n1C`, the Potency was 0.198 µM (active).

`Cc1sc2nc[nH]c(=O)c2c1-c1ccc(Cl)cc1`: the Potency is 13.8 µM (active).

On to `Cc1ccc(-n2c(-c3ccc(Cl)cc3)c[n+]3c2CCC3)cc1`, for which the Potency was 0.15 µM (active).

`CCCCOc1ccc(N2C(N)=NC(N)=NC23CCCCC3)cc1`: the Potency was 15.8 µM (active).

`Cc1ccc(CN2CCC(n3nccc3NC(=O)c3ccccc3C)CC2)o1`: the Potency was 20.7 µM (active).

For `CCc1nc(SCC(=O)Nc2ccc(N(C)C)cc2)n[nH]1`, the Potency was 23.9 µM (active).

Regarding `CCC(=O)OC1C(N(C)C)CC(C)O[C@H]1O[C@H]1[C@H](C)[C@@H](O[C@H]2CC(OC)[C@@H](O)C(C)O2)[C@H](C)C(=O)O[C@@H](CC)[C@](C)(O)[C@@H](O)[C@H](C)C(=O)[C@@H](C)C[C@]1(C)O` (stereo not given in full), the Potency was 11.4 µM (active).

For `O=C(NCc1cccnc1)c1ccc(NS(=O)(=O)c2ccccc2)cc1`, the Potency is 21.4 µM (active).

For `COc1ccc2cc3cc(C(=O)Nc4ccc5c(c4)OCO5)oc3nc2c1`, the Potency was 11.9 µM (active).

`CCOc1ccc(S(=O)(=O)Nc2cc(S(=O)(=O)N(CC)CC)ccc2N2CCCC2)cc1`: the Potency is 6.38 µM (active).

In the case of `CCOc1ccc(C(=O)Nc2ccc(N3CCN(C)CC3)cc2)cc1`, the Potency was 16.5 µM (active).

For `COc1cccc(CN2CCN(c3nc4nonc4nc3N3CCCCC3)CC2=O)c1`, the Potency is 1 µM (active).

For `CCN(CC)C(=O)COc1coc(CN2CCN(c3cccc(Cl)c3)CC2)cc1=O`, the Potency is 17.2 µM (active).

As to `CCCCN(CCCNC(=O)c1ccc(CS(=O)(=O)c2ccc(OC)cc2)o1)Cc1ccccc1`, the Potency was 4.01 µM (active).

`CCOc1ccc(NC(=O)C[n+]2ccc(N(C)C)cc2)cc1`: the Potency is 0.135 µM (active).
